Bioassay records as filed in PubChem.
Tb PGK inh = T. brucei PGK inhibition; P07378; PGK/GAPDH coupled, Kinase-Glo luminescence, 60 min; Potency, µM (doses to about 57.5 µM), hits mostly inhibitors; 0.043% of 380,000 active; also: nearly all actives have a fitted effect of over 60% in size
Target sequence (P07378 whole entry, looked up): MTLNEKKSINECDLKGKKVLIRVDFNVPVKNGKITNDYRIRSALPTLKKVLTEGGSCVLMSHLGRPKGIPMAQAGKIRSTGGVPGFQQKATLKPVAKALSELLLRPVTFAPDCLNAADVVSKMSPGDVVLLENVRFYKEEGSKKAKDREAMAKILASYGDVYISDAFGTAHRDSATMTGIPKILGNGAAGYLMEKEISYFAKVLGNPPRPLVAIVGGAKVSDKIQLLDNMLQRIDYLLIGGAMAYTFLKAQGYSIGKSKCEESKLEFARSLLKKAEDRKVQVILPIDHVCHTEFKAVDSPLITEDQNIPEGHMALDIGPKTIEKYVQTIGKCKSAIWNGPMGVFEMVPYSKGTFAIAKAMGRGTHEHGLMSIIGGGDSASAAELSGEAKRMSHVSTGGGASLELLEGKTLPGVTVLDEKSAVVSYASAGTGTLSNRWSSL
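Recombinant glycosomal PGK reaction used 1,3-bisphosphoglycerate generated in-well by GAPDH (100nM final) in 100mM TEA pH 7.6, 5mM MgCl2, 0.01% Tween-20. After 60 minutes at room temperature, ATP was read by Kinase-Glo Plus luminescence end-point.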
POLK inh = inhibitors of human DNA polymerase kappa; 0.53% of 400,000 active; Potency, µM (titrated, usually from 107 µM), usual class: inhibitors; AID 588579; Q9UBT6; purified Pol kappa, fluorescent DNA synthesis assay, 10 min
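50 nM final substrate added after 15 min RT preincubation of 10 nM Pol kappa with compound; fluorescence read at 0 and 10 min.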
POLB inh = inhibitors of human DNA polymerase beta; P06746; Pol beta primer extension/strand displacement, fluorescence kinetic; Potency, µM (top dose mostly 114 µM), hits mostly inhibitors; 1.3% of 340,000 active
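Reaction started by 50 nM substrate onto compound-treated Pol beta (10 nM, 15 min preincubation, room temperature); plates read at 0 min and 10 min. Normalized concentration-effect data fitted by four-parameter Hill equation.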
POLI inh = DNA polymerase iota (human) inhibition | Q9UNA4 | Pol iota fluorescent replication assay, 10 min | Potency, µM (doses to about 115 µM), actives largely listed as inhibitors | 1% of 390,000 active | AID 588590
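Fluorescent replication assay read twice, at 0 min and 10 min after adding 50 nM (final) substrate. Enzyme (10 nM) and compounds were first incubated 15 min at room temperature; enzyme-free buffer wells were negative controls.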
FEN1 inh = inhibitors of human flap endonuclease 1; Recombinant FEN1 flap cleavage, fluorescence, 15 min; Potency, µM (top dose mostly 114 µM), actives largely listed as inhibitors; 0.35% of 390,000 active; AID 588795; also: nearly all actives have a fitted effect of over 65% in size
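Reaction started by adding substrate (50 nM final) to 10 nM enzyme after 15 min room-temperature compound preincubation. Reads at 0 and 15 min, with data normalized and fitted to a four-parameter Hill equation.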
Pol eta inh = DNA polymerase eta (human) inhibition | Q9Y253 | recombinant Pol eta, fluorescent DNA replication assay | Potency, µM (doses to about 114 µM), most hits filed as inhibitors | 1.2% of 390,000 active
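Fluorescent replication assay: 50 nM final substrate added after a 15 min room-temperature compound preincubation with 10 nM enzyme. Signal taken at 0 min and again at 10 min.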
Large screens that a line does not name were inactive. An excerpt weighted towards active compounds, which were near 2.4% of everything screened. Calls follow the shape of the dose curve; as a rule, active = well fitted curve in the direction sought with a large enough effect; inconclusive = small, poorly fitted or top-dose-only effect, or another doubt; inactive = no such curve, though single readings can be large; an effect the other way counts as inactive or inconclusive.

Cc1nc(Nc2cnc(/C=C/c3cc(C(=O)Nc4cccc(C(F)(F)F)c4)ccc3C)cn2)cc(N2CCNCC2)n1	POLB inh 39.8µM, FEN1 inh 79.4µM, Pol eta inh 39.8µM
COCCN1C(=O)Cc2c1nc(N)c1c(N)nc(N3CCN(c4ccc(F)cc4)CC3)c(C#N)c21	POLI inh inconclusive
CCn1c(SCC(=O)Nc2sc3c(c2C#N)CCCC3)nnc1-c1ccco1	none
CCCCN(C(=O)c1cc(-c2ccc(F)cc2)nc2ccccc12)c1c(N)n(CCCC)c(=O)[nH]c1=O	none (no result: POLB inh)
CCCn1cnc2c(c1=O)c1nc3ccccc3nc1n2Cc1ccccc1OC	none (no result: Tb PGK inh, POLK inh, POLI inh, FEN1 inh, Pol eta inh)
Cc1ccc(NC(=S)NNc2ccc(C(=O)O)cc2[N+](=O)[O-])cc1C	Tb PGK inh inconclusive, POLI inh inconclusive (no result: POLB inh)
O=C(Nc1cccc(C(=O)OCc2cc(=O)n3c4c(sc3n2)CCCC4)c1)c1cccc(F)c1	none
Cc1sc(-n2c(C)cc(/C=C3\SC(=S)NC3=O)c2C)c(C#N)c1C	POLK inh 79µM, POLB inh 32µM, POLI inh inconclusive, FEN1 inh inconclusive, Pol eta inh 22µM
CC(=O)N(/N=C1\Sc2ccccc2C1=O)c1cccc(C)c1	POLI inh inconclusive, Pol eta inh 20µM
COc1cc(-c2ccc(N=Nc3ccc4c(S(=O)(=O)O)cc(S(=O)(=O)O)c(N)c4c3O)c(OC)c2)ccc1N=Nc1ccc2c(S(=O)(=O)O)cc(S(=O)(=O)O)c(N)c2c1O	POLK inh 0.251µM (no result: Tb PGK inh, POLB inh, POLI inh, FEN1 inh, Pol eta inh)
Cc1ccc(NC(=O)C(=Cc2ccc(C(=O)O)cc2)C(=O)Nc2ccc(C)cc2C)c(C)c1	POLI inh 13µM, Pol eta inh 79µM
CC(C)c1nc2ccc(C(=O)NCc3ccc(F)cc3)cc2o1	none
C=C1C=C(C(F)F)n2ncc(C(=O)NCc3ccc(F)cc3)c2N1	none (no result: Tb PGK inh, POLB inh, Pol eta inh)
Cc1c(Br)c(O)c(Br)c(O)c1/C=N/n1c(-c2ccccc2)n[nH]c1=S	POLK inh 35µM, POLB inh 50µM, POLI inh 7.9µM, FEN1 inh 35µM, Pol eta inh 3.2µM
O=C(/C=C/c1ccc(O)c(O)c1)c1ccc(S(=O)(=O)N2CCCCCC2)cc1	POLB inh inconclusive, POLI inh inconclusive, Pol eta inh 7.9µM
CC1Cc2ccccc2C[N+]1(C)CC(=O)c1cccc([N+](=O)[O-])c1 (configuration not stated)	none (no result: Tb PGK inh, POLB inh, Pol eta inh)
Cc1ccc2cccc(OCC(=O)Nc3ccc4c(c3)OCO4)c2n1	none
CN(C)S(=O)(=O)c1cccc(NC(=O)C2Cc3ccccc3CN2C(=O)c2ccco2)c1 (configuration not stated)	POLB inh inconclusive, POLI inh 35µM, Pol eta inh inconclusive
CC(=O)O[C@@]12CO[C@@H]1C[C@H](O)[C@@]1(C)C(=O)[C@H](O)C3=C(C)[C@@H](OC(=O)C(O)[C@@H](NC(=O)OC(C)(C)C)c4ccccc4)C[C@@](O)([C@@H](OC(=O)c4ccccc4)[C@H]21)C3(C)C (some centres not stated)	none (no result: Tb PGK inh, POLB inh, Pol eta inh)
CCC(C)c1ccc(OCC(=O)Nc2ccc3c(c2)C(=O)NC3=O)cc1 (configuration not stated)	POLB inh 35.5µM
CCC(CC)C(=O)Nc1cccc(C(=O)NCc2ccco2)c1	POLK inh inconclusive, POLB inh 3.2µM, POLI inh 40µM, Pol eta inh inconclusive
CC(=O)N(CC(O)CN(C(C)=O)c1c(I)c(C(=O)NC[C@@H](O)CO)c(I)c(C(=O)NC[C@@H](O)CO)c1I)c1c(I)c(C(=O)NC[C@@H](O)CO)c(I)c(C(=O)NC[C@@H](O)CO)c1I	none (no result: Tb PGK inh, POLB inh, POLI inh, FEN1 inh, Pol eta inh)
O=C(O)CN(CC(=O)O)Cc1cc2c(-c3ccccc3C(=O)O)c3cc(CN(CC(=O)O)CC(=O)O)c(=O)cc-3oc2cc1O	POLK inh 7.1µM (no result: Tb PGK inh, POLB inh, POLI inh, FEN1 inh, Pol eta inh)
Cc1ccc(C)c(NC(=O)CSc2sc3c(O)cc(=O)[nH]c3c2C#N)c1	POLK inh inconclusive, POLB inh inconclusive, POLI inh 28µM, Pol eta inh 20µM
Cc1ccc(C(=O)N/N=C/c2cccc(OC(=O)/C=C/c3ccco3)c2)cn1	POLB inh 20µM, POLI inh inconclusive, Pol eta inh inconclusive
O=C(COC(=O)/C=C/c1ccco1)Nc1ncc(Cl)cc1Cl	POLK inh inconclusive, POLB inh inconclusive, POLI inh 35µM, Pol eta inh 40µM (no result: Tb PGK inh)
COc1ccc(-c2ccc(Nc3ccc(C(=O)N4CCOCC4)cc3)nn2)cc1OC	POLB inh 28µM, POLI inh inconclusive
O=c1cnc2cnc(N3CCNCC3)nc2n1C1CC1	none (no result: Tb PGK inh, POLB inh, POLI inh, FEN1 inh, Pol eta inh)
COc1ccc(-c2cn3nc(N4CCC(C(=O)Nc5cc(Cl)ccc5C)CC4)sc3n2)cc1	none
Cc1nc2cc(N)ccc2n1-c1ccccc1	none
Cc1cc(C(=O)N/N=C/c2cc(N=Nc3ccccc3)ccc2O)n[nH]1	POLB inh 25µM
Cc1ccn2c(=O)nc(SCC(=O)Nc3ccc4c(c3)OCO4)nc2c1	POLI inh 35µM, Pol eta inh inconclusive (no result: POLB inh)
CC1=C(C#N)C(=O)NC(=O)/C1=C/c1ccc(-c2ccc(S(N)(=O)=O)cc2)o1	Tb PGK inh inconclusive, POLK inh inconclusive, POLB inh inconclusive, POLI inh inconclusive, Pol eta inh 14µM
Cc1ccccc1NC(=O)Cn1nnc(C(=O)NCc2ccco2)c1N	none
Cc1ccc(-c2cc(C(=O)NN3CCOCC3)c3cc(Br)ccc3n2)o1	POLB inh inconclusive
O=c1/c(=C/c2ccco2)sc2nc(-c3ccccc3Br)nn12	POLK inh 79µM, POLB inh 35µM, POLI inh inconclusive, Pol eta inh 16µM
O=S(=O)(Nc1cc2nc3ccccc3nc2n1Cc1ccccc1)c1ccc(Cl)cc1	POLB inh inconclusive, POLI inh 10µM, Pol eta inh 79.4µM
Cc1ccc2nc(-c3ccc(Cl)c(NC(=O)c4ccc5c(c4)OCCO5)c3)oc2c1	none
CC(C)Nc1nnc(SCc2cc(=O)n3ccsc3n2)s1	POLB inh 32µM, POLI inh inconclusive
